A selection: hits, their analogues and other compounds. The true share with any hit is near 3.1%.
Mtb BioA inh = inhibitors of Mycobacterium tuberculosis BioA enzyme; purified M. tuberculosis BioA enzyme, plate reader; inhibition, % at 9.99 µM; 360,000 tested, 0.096% active; in the data active = inhibition above about 40%
FadD28 binding = blocks FadD28 binding to the bisubstrate probe | AID 588549 | inhibition, % at 12.5 µM | 360,000 tested, 0.22% active | fluorescence polarization; in the data active = inhibition above about 8.5%, passing the limit was not always enough
Mtb FBA inh = inhibits M. tuberculosis FBA enzyme | AID 588726 | 360,000 tested, 2.3% active | inhibition, % at 1 µM | purified M. tuberculosis FBA, fluorescence read-out;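 also: 0% = vehicle and 100% = reference inhibitor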
Target sequence (P9WQA3 whole entry, looked up): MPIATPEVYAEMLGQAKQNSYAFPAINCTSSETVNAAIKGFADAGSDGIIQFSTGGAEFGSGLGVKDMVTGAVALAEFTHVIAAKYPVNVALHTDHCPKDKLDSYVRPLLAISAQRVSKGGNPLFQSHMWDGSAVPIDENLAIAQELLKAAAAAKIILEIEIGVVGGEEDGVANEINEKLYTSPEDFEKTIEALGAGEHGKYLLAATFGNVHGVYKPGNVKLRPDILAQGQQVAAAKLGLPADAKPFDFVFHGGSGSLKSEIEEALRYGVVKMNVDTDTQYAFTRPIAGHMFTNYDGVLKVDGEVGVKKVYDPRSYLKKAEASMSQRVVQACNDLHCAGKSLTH
SARS 3CLpro inh = SARS-CoV 3CLpro protease inhibition; P0C6X7; recombinant SARS-CoV 3CLpro, quenched FRET peptide cleavage; inhibition, % at 6 µM; 290,000 tested, 0.14% active; AID 1706; in the data active = inhibition above about 12%
GDH-TPI counter-1 = counter-screen for M. tuberculosis FBA inhibitors: GDH-TPI coupled enzymes | GDH-TPI coupled enzyme counterscreen, NADH absorbance | inhibition, % at 4.8 µM | 360,000 tested, 1.2% active; in the data active = inhibition above about 30%;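 also: 0% = DMSO wells and 100% = wells lacking the enzyme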
Mtb FBA confirm = Mtb FBA inhibition, confirmed. purified M. tuberculosis FBA, fluorescence read-out. inhibition, % at 1 µM. AID 651616. shares compounds with Mtb FBA inh. 5,600 tested, 78% active;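 also: 0% = vehicle wells and 100% = reference inhibitor wells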
GDH-TPI counter-2 = inhibits GDH-TPI coupling enzymes, flagging Mtb FBA hits; shares compounds with Mtb FBA inh; AID 652141; GDH-TPI coupled enzyme counterscreen, fluorescence; inhibition, % at 1 µM; 5,600 tested, 81% active; in the data active = inhibition above about 10%
Numbers without * were called inactive. Rule as the data show it, unless noted: active = inhibition above about 27%; inactive = the rest.

`COc1cc(C2NC(=O)NC(c3ccccc3)=C2C(C)=O)c(Cl)cc1OCC(=O)O` (stereo not given) gave FadD28 binding -4.5, Mtb FBA inh -2.7, SARS 3CLpro inh 3.2 and GDH-TPI counter-1 6.7.
For COc1ccc(OC)c(-c2cc(-c3cccnc3)nc(N)c2C#N)c1 the results were Mtb BioA inh -0.5, FadD28 binding -2.4, Mtb FBA inh 0.0, SARS 3CLpro inh 2.1 and GDH-TPI counter-1 28.3.
CCN1CCCC1CNC(=O)c1cc2c(OC)cccc2[nH]1 (stereo not given) was read as Mtb BioA inh 0.0, FadD28 binding -2.7, Mtb FBA inh 30.3*, SARS 3CLpro inh -2.9, GDH-TPI counter-1 -1.4, Mtb FBA confirm 61.1* and GDH-TPI counter-2 34.0*.
For CC1CN(c2oc(-c3ccco3)nc2C#N)CC(C)O1 (stereo not given) the results were Mtb BioA inh -1.4, FadD28 binding 1.9, Mtb FBA inh 88.0*, SARS 3CLpro inh -2.7, GDH-TPI counter-1 13.5, Mtb FBA confirm 138.5* and GDH-TPI counter-2 92.8*.
For O=C(N/N=C/c1ccc(-c2ccc(S(=O)(=O)Nc3ncccn3)cc2)o1)c1cc2ccccc2cc1O the results were Mtb BioA inh 1.3, FadD28 binding -3.0, Mtb FBA inh 5.4, SARS 3CLpro inh -2.9 and GDH-TPI counter-1 27.0.
For CCOc1ccc(NC(=S)N(CCN2CCOCC2)Cc2cc3cc4c(cc3[nH]c2=O)OCCO4)cc1 the results were Mtb BioA inh -2.5, FadD28 binding -3.0, Mtb FBA inh 11.8, SARS 3CLpro inh 3.6 and GDH-TPI counter-1 12.9.
For O=C(C[C@H]1CC[C@H](NC(=O)NC2CCCC2)[C@H](CO)O1)NCc1ccc(F)cc1 the results were Mtb BioA inh -0.4.
CC(=O)N[C@@H]1CC[C@H](CCNC(=O)Nc2ccc(C(F)(F)F)cc2)O[C@@H]1CO was read as Mtb BioA inh 2.2.
CCOC(=O)N1CCN(c2ncnc3c2[nH]c2ccc(F)cc23)CC1 was read as Mtb BioA inh 0.4, FadD28 binding -0.4, Mtb FBA inh 10.2, SARS 3CLpro inh 4.6 and GDH-TPI counter-1 5.8.
For C=C(C)CN(CC)C(=O)CN1C(=O)NC2(CCCc3ccccc32)C1=O (stereo not given) the results were Mtb BioA inh 0.6, FadD28 binding -1.2, Mtb FBA inh 62.9*, SARS 3CLpro inh 2.5, GDH-TPI counter-1 -3.2, Mtb FBA confirm 100.7* and GDH-TPI counter-2 85.4*.
Screening CCCc1cc(=O)oc2cc(C)cc(O)c12 returned Mtb BioA inh 3.5, FadD28 binding -2.4, Mtb FBA inh 1.4, SARS 3CLpro inh -2.4 and GDH-TPI counter-1 5.3.
For O=C(Cc1cccs1)N1CCN(c2ccccn2)CC1 the results were FadD28 binding 0.9, Mtb FBA inh 29.0*, SARS 3CLpro inh -5.2, GDH-TPI counter-1 -1.6, Mtb FBA confirm 53.6* and GDH-TPI counter-2 43.4*.
`CCOC(=O)c1c(-c2ccc(C)cc2)cn2ccccc12` gave Mtb BioA inh 0.7, FadD28 binding -2.0, Mtb FBA inh 88.8*, SARS 3CLpro inh -1.0, GDH-TPI counter-1 11.9, Mtb FBA confirm 106.2* and GDH-TPI counter-2 79.5*.
`Cc1cc(OC(C)C(=O)N[C@H](C(=O)O)c2ccccc2)c2c3c(c(=O)oc2c1)CCC3` (stereo not given in full) gave Mtb BioA inh -0.3, FadD28 binding -4.3, Mtb FBA inh 108.2*, SARS 3CLpro inh 1.1, GDH-TPI counter-1 2.9, Mtb FBA confirm 143.9* and GDH-TPI counter-2 104.7*.
Screening CCCCCCc1c(C)c2ccc(OCC(=O)N3CCC[C@H]3C(=O)O)c(C)c2oc1=O returned Mtb BioA inh 17.5, FadD28 binding -11.2, Mtb FBA inh 81.0*, SARS 3CLpro inh 2.3, GDH-TPI counter-1 27.4, Mtb FBA confirm 148.1* and GDH-TPI counter-2 113.2*.
`COc1cc(CNc2ncnc3c2[nH]c2ccc(C)cc23)cc(OC)c1` gave Mtb BioA inh -0.3, FadD28 binding -1.7, Mtb FBA inh 35.4*, SARS 3CLpro inh -1.2, GDH-TPI counter-1 4.8, Mtb FBA confirm -5.3 and GDH-TPI counter-2 -0.5.
`CCC(=O)N1CCN(CCN=CC2=C(O)CC(c3ccc(OC)cc3)CC2=O)CC1` (stereo not given) gave Mtb BioA inh 0.0, FadD28 binding -0.4, Mtb FBA inh 58.9*, SARS 3CLpro inh 1.2, GDH-TPI counter-1 6.1, Mtb FBA confirm 88.0* and GDH-TPI counter-2 82.1*.
`CCc1ccc(OC(=O)CN2C(=O)c3ccccc3C2=O)cc1` gave Mtb BioA inh -2.8, FadD28 binding -0.6, Mtb FBA inh 0.9, SARS 3CLpro inh 6.8 and GDH-TPI counter-1 -4.6.
O=C(O)CCN1C(=O)c2ccc(NC(=O)C(c3ccccc3)c3ccccc3)cc2C1=O was read as FadD28 binding -2.2, Mtb FBA inh 35.8*, SARS 3CLpro inh 9.8, GDH-TPI counter-1 10.3, Mtb FBA confirm -4.5 and GDH-TPI counter-2 -5.9.
`CC(=O)N(C)C[C@H]1Oc2cc(C#CCC(C)C)ccc2S(=O)(=O)N([C@H](C)CO)C[C@@H]1C` gave Mtb BioA inh 0.3.
For CC(=O)c1cc2c(ccc3ccccc32)oc1=O the results were Mtb BioA inh -15.2, FadD28 binding -2.8, Mtb FBA inh 49.8*, SARS 3CLpro inh 2.8, GDH-TPI counter-1 11.4, Mtb FBA confirm 73.4* and GDH-TPI counter-2 59.6*.
`N#C/C(=C\c1coc2ccccc2c1=O)C(N)=S` gave FadD28 binding -1.5, Mtb FBA inh 0.5, SARS 3CLpro inh 2.6 and GDH-TPI counter-1 6.9.
For Cc1nc2ccc(C(=O)O)cc2c2c1CC(C)S2 (stereo not given) the results were Mtb BioA inh -1.9, FadD28 binding -8.0, Mtb FBA inh 60.6*, SARS 3CLpro inh -3.3, GDH-TPI counter-1 2.9, Mtb FBA confirm 43.7* and GDH-TPI counter-2 30.0*.
Screening COc1ccccc1-c1c(C#N)c(N)nc2c1CCc1ccccc1-2 returned FadD28 binding -2.3, Mtb FBA inh 42.0*, SARS 3CLpro inh 0.1, GDH-TPI counter-1 12.0, Mtb FBA confirm active and GDH-TPI counter-2 active.
`Nc1c(O)cccc1C(=O)O` gave Mtb BioA inh -0.6, FadD28 binding -1.4, Mtb FBA inh 39.7*, GDH-TPI counter-1 1.4, Mtb FBA confirm active and GDH-TPI counter-2 192.6*.
CSc1ccc(-c2cc3c(c4c2ccn4C)C2CCC3O2)cc1 (stereo not given) was read as Mtb BioA inh -1.0, FadD28 binding 7.4, Mtb FBA inh 100.7*, Mtb FBA confirm 14.0 and GDH-TPI counter-2 11.5*.
For COC(=O)C[C@@H]1CC[C@H]2[C@H](COc3ccc(NC(=O)NC(C)C)cc3C(=O)N2C)O1 the results were Mtb BioA inh 0.6.
`COCCNC(=O)C[C@@H]1C[C@H]2c3cc(NC(=O)CC4CC4)ccc3O[C@H]2[C@@H](CO)O1` gave Mtb BioA inh 0.8.
Screening CCCN(C)C[C@@H]1Oc2ncc(-c3ccccc3F)cc2C(=O)N([C@H](C)CO)C[C@@H]1C returned Mtb BioA inh 0.4.
